# Experimental data taken from PubChem BioAssay (NCATS).
# Results filed as inconclusive are left out. Unmarked numbers belong to inactive results. Calls of active or inactive are those of the source. The call rests on the fitted dose curve; in most records, active means well fitted cell-killing curve with a large enough effect; inconclusive means small, poorly fitted or top-dose-only effect; inactive means flat fitted curve, though single readings scatter.
# Test: Cell Viability - LYMP2-015 (AID 971);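 further: 0% = DMSO only and full effect = 92 µM tetraoctylammonium bromide; nearly all actives have a fitted effect of over 55% in size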
# Details: LYMP2-015 lymphoblastoid cell viability; series mostly up to 92.2 µM; activity change, negative = lower viability: at the top concentration
# Text: NIH Chemical Genomics Center [NCGC]
# NIH Molecular Libraries Screening Centers Network [MLSCN]
# National Institutes of Environmental Health Sciences [NIEHS]
# National Toxicology Program [NTP]
# We have developed a 1536-well cell-based assay for quantitative high throughput screening (qHTS) against a number of cell lines to determine in vitro cytotoxicity of small molecules. This particular assay uses a human lymphoblastoid cell line (LYMP2-015) purchased from Coriell Institute for Medical Research.
# NCGC Assay Protocol Summary:
# The CellTiter-Glo luminescent cell viability assay (Promega) is a homogeneous method to measure the number of viable cells in culture. The end point readout of this assay is based on quantitation of intracellular ATP, an indicator of metabolic activity, using the luciferase reaction. Luciferase catalyzes the oxidation of beetle Luciferin to oxyluciferin and light in the presence of ATP. The luminescent signal is proportional to amount of ATP present.
# Using the CellTiter-Glo luminescent cell viability assay, the amount of cellular ATP was measured in the lymphoblastoid cell line with complete culture medium following compound treatment for 24 hours. The assay was performed in opaque white Kalypsys 1536-well plates. In the screen, tetraoctylammonium bromide was used as positive control. Library compounds were measured for their ability to cause acute toxicity in the cell line, as reflected by a decrease in intracellular ATP levels, in a concentration-dependent manner. […] AC50 values were determined from concentration-response data modeled with the standard Hill equation.
# qHTS protocol for CellTiter Glo lymphoblastoid cellular assay
# [Step] [Parameter] [Value] [Description]
# 1. Reagent; 5 uL; 2500 lymphoblastoid cells/well
# 2. Time; 5 hr; 37 C incubation
# 4. Controls; 23 nL; Tetraoctylammonium bromide 6.4pM to 92 uM
# 5. Time; 24 hr; 37 C incubation
# 6. Reagent; 5 uL; CellTiter Glo reagent
# 7. Time; 30 min; Room Temperature
# 8. Detection; Luminescence; Viewlux plate reader
# Keywords: cell viability, cytotoxicity, lymphoblastoid cell line, luminescence, NTPHTS, NTPHTS_NCGC, NIEHS, DSSTox, MLSMR, MLSCN, NIH Roadmap, qHTS, NCGC
Structure (SMILES),"activity change, negative = lower viability",outcome
CCCCOC(=O)c1ccc(O)cc1,2.22%,–
NCCNCCNCCN,-0.243%,–
CCCCCCCCCCCCOS(=O)(=O)O,–,inactive
[Cl][In]([Cl])[Cl],-2.57%,–
CC12CCC(CC1)C(C)(C)O2,-11.8%,–
NC(=O)c1ncn([C@@H]2O[C@H](CO)[C@@H](O)[C@H]2O)n1,-29.4%,–
Nc1ccc(S(=O)(=O)Nc2nccs2)cc1,-23.4%,–
O=C1O[C@H]([C@@H](O)CO)C(O)=C1O,-23.6%,–
Oc1cccc(O)c1,-27.8%,–
C[C@]12C[C@H](O)[C@H]3[C@@H](CCC4=CC(=O)CC[C@@]43C)[C@@H]1CC[C@@H]2C(=O)CO,-14.5%,–
Cc1cc2nc3c(=O)[nH]c(=O)nc-3n(C[C@H](O)[C@H](O)[C@H](O)CO)c2cc1C,-15.7%,–
Cc1cc(CC(=O)O)n(C)c1C(=O)c1ccc(Cl)cc1,-0.167%,–
COc1ccccc1O,–,inactive
O=C1c2c(O)cccc2Cc2cccc(O)c21,-17.4%,–
NCCNCCNCCNCCN,-16.3%,–
CC1(C)[C@@H]2CC[C@@]1(C)C(=O)C2,-13.6%,–
